Assay results as given in PubChem BioAssay.
Records with an inconclusive call do not appear. Activity calls are given as the source filed them.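 The calls were made as follows, unless noted: active = normalized viability below 100% at a tested concentration; inactive = the rest.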

Legend:
[1] = viability loss in pontine glioma line – cell-based, SU-DIPG-XVII, MIPE5.0, CellTiter-Glo, qHTS, dose response (AID 1347060; cut-off not given, nearly all actives have AC50 up to about 26 µM;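 as to AC50: cells exposed to compound for 48 hours before viability readout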); details: CellTiter-Glo ATP luminescence
[2] = viability loss in pontine glioma line – cell-based, SU-DIPG-XIII, MIPE5.0, CellTiter-Glo, qHTS, dose response (AID 1347064; cut-off not given, nearly all actives have AC50 up to about 23 µM;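 as to AC50: cells exposed to compound for 48 hours before the viability read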); details: CellTiter-Glo ATP luminescence
[3] = viability loss in pontine glioma line – cell-based, SU-DIPG-XXV, MIPE5.0, CellTiter-Glo, qHTS, dose response (AID 1347065; cut-off not given, nearly all actives have AC50 up to about 26 µM;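 also: cells exposed to compound for 48 hours before ATP readout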); details: CellTiter-Glo ATP luminescence
[4] = JHH-DIPG-1 glioma cell viability, MIPE5.0 library, CellTiter-Glo luminescence, qHTS (AID 1347067; cut-off not given, nearly all actives have AC50 up to about 26 µM;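 also: cells exposed to compound for 48 hours before readout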); details: JHH-DIPG-1 glioma viability, CellTiter-Glo ATP luminescence
[5] = growth inhibition of DIPG cells – cell-based, MIPE5.0 library, qHTS (AID 1347068; cut-off not given, nearly all actives have IC50 up to about 30 µM;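 as to IC50: cells exposed to compound for 48 hours before viability readout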); details: SU-DIPG-XXV viability
[6] = viability loss with induced miR-34 in A549 – imaging, A549 dox-inducible miR-34, nuclei and caspase counts, primary screen (AID 1347080;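 active = compounds whose cell count with miR-34 switched on is under 0.7 times the count with it off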); details: A549 miR-34 inducible, Hoechst nuclei count, 48 h
[7] = MELAS cybrid and Rieske KO viability enhancers – cell-based, MELAS cybrids, Rieske KO mouse fibroblasts, CellTiter-Glo, primary screen (AID 1508586;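 active = mean z-score across replicates of 1.96 or higher in either the MELAS or the Rieske mutant cell line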;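 also: z relative to plate mean and SD of compound and empty wells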); details: low glucose
[8] = drug combination growth inhibition, ovarian cancer – cell-based, oncology-focused library, rucaparib conditional, profiling panel (AID 1508598); details: patient-derived ovarian cancer cells, CellTiter-Glo viability, 144 h, stronger effect = lower value
[9] = stronger effect = lower value, cell number ratio, induced over uninduced
[10] = measured here: relative caspase fold change +Dox/-Dox
[11] = measured here: total cells with miR-34 induction, stronger effect = lower value
[12] = measured here: total cells without miR-34 induction
[13] = MELAS cybrid survival, CellTiter-Glo 48 h, stronger effect = higher value
[14] = Rieske KO mouse fibroblast survival, CellTiter-Glo 72 h

CN1CCC(c2c(O)cc(O)c3c(=O)cc(-c4ccccc4Cl)oc23)C1CO (centres undefined)
1620: cell count [6, 11]
active: AC50 [1] 934 nM | AC50 [2] 1180 nM | AC50 [3] 1180 nM | AC50 [4] 1180 nM | IC50 [5] 1860 nM
1670: cell count [6, 12]
0.481: fold change [6, 10]
inactive: fold change [6, 9] 0.969 | z-score [7, 13] 0.124
-6.97: z-score [7, 14]

Cc1nnc(C(C)C)n1C1CC2CCC(C1)N2CC[C@H](NC(=O)C1CCC(F)(F)CC1)c1ccccc1 (some centres undefined)
active: viability ([8]; at 0.000305 µM, OCI-P5x cells, with rucaparib 20 µM, 100% = cells with rucaparib alone) 85.1% | viability ([8]; at 0.000305 µM, OCI-P5x cells, without rucaparib) 83.1% | viability ([8]; at 0.00122 µM, OCI-C5x cells, without rucaparib) 98.5% | viability ([8]; at 0.00122 µM, OCI-P5x cells, with rucaparib 20 µM, 100% = cells with rucaparib alone) 86.3% | viability ([8]; at 0.00122 µM, OCI-P5x cells, without rucaparib) 79.3% | viability ([8]; at 0.00488 µM, OCI-P5x cells, with rucaparib 20 µM, 100% = cells with rucaparib alone) 86.7% | viability ([8]; at 0.00488 µM, OCI-P5x cells, without rucaparib) 91.1% | viability ([8]; at 0.0195 µM, OCI-P5x cells, with rucaparib 20 µM, 100% = cells with rucaparib alone) 90.9% | viability ([8]; at 0.0195 µM, OCI-P5x cells, without rucaparib) 90.2% | viability ([8]; at 0.0781 µM, OCI-P5x cells, with rucaparib 20 µM, 100% = cells with rucaparib alone) 96% | viability ([8]; at 0.0781 µM, OCI-P5x cells, without rucaparib) 94% | viability ([8]; at 0.313 µM, OCI-C5x cells, without rucaparib) 99.8% | viability ([8]; at 0.313 µM, OCI-P5x cells, with rucaparib 20 µM, 100% = cells with rucaparib alone) 95.9% | viability ([8]; at 0.313 µM, OCI-P5x cells, without rucaparib) 94.1% | viability ([8]; at 1.25 µM, OCI-P5x cells, with rucaparib 20 µM, 100% = cells with rucaparib alone) 98.8% | viability ([8]; at 1.25 µM, OCI-P5x cells, without rucaparib) 93.2% | viability ([8]; at 5 µM, OCI-P5x cells, with rucaparib 20 µM, 100% = cells with rucaparib alone) 96.7% | viability ([8]; at 5 µM, OCI-P5x cells, without rucaparib) 95.4%
inactive: outcome [1] | outcome [2] | outcome [3] | outcome [4] | outcome [5] | viability ([8]; at 0.000305 µM, OCI-C5x cells, with rucaparib 10 µM, 100% = cells with rucaparib alone) 106% | viability ([8]; at 0.000305 µM, OCI-C5x cells, without rucaparib) 101% | viability ([8]; at 0.00122 µM, OCI-C5x cells, with rucaparib 10 µM, 100% = cells with rucaparib alone) 107% | viability ([8]; at 0.00488 µM, OCI-C5x cells, with rucaparib 10 µM, 100% = cells with rucaparib alone) 105% | viability ([8]; at 0.00488 µM, OCI-C5x cells, without rucaparib) 107% | viability ([8]; at 0.0195 µM, OCI-C5x cells, with rucaparib 10 µM, 100% = cells with rucaparib alone) 113% | viability ([8]; at 0.0195 µM, OCI-C5x cells, without rucaparib) 107% | viability ([8]; at 0.0781 µM, OCI-C5x cells, with rucaparib 10 µM, 100% = cells with rucaparib alone) 117% | viability ([8]; at 0.0781 µM, OCI-C5x cells, without rucaparib) 107% | viability ([8]; at 0.313 µM, OCI-C5x cells, with rucaparib 10 µM, 100% = cells with rucaparib alone) 111% | viability ([8]; at 1.25 µM, OCI-C5x cells, with rucaparib 10 µM, 100% = cells with rucaparib alone) 118% | viability ([8]; at 1.25 µM, OCI-C5x cells, without rucaparib) 108% | viability ([8]; at 5 µM, OCI-C5x cells, with rucaparib 10 µM, 100% = cells with rucaparib alone) 108% | viability ([8]; at 5 µM, OCI-C5x cells, without rucaparib) 112%

COc1cc(N2CCC(N)CC2)ccc1Nc1ncc(Cl)c(-c2c[nH]c3ccccc23)n1
inactive: fold change [6, 9] 0.915 | z-score [7, 13] 0.226
0.405: fold change [6, 10]
-0.504: z-score [7, 14]
active: AC50 [1] 525 nM | AC50 [2] 263 nM | AC50 [3] 209 nM | AC50 [4] 525 nM | IC50 [5] 742 nM
1920: cell count [6, 11]
2100: cell count [6, 12]

CC(C)n1cc(-c2ccc3c(c2)N(C)CC3)c2c(NS(=O)(=O)c3ccn(C)n3)ccnc21
inactive: outcome [1] | outcome [2] | outcome [3] | outcome [4] | outcome [5]
